For some of these results: Measured potencies and affinities stand elsewhere.

Common to all, as to set-up: scale not given: direction of the effect not stated beside the values
Test [1] deals with Protein translocase subunit SecA (Escherichia coli (strain K12)) (UniProt P10408). The test is described as follows: Assay to Identify E. coli SecA ATPase Inhibitors. The format is functional. As to conditions: 30 µM.
For test [2], the target named is T1, Ubiquitin-activating enzyme e1, putative (Leishmania donovani (strain BPK282A1)) (UniProt E9BSI1).
T1 sequence (whole entry): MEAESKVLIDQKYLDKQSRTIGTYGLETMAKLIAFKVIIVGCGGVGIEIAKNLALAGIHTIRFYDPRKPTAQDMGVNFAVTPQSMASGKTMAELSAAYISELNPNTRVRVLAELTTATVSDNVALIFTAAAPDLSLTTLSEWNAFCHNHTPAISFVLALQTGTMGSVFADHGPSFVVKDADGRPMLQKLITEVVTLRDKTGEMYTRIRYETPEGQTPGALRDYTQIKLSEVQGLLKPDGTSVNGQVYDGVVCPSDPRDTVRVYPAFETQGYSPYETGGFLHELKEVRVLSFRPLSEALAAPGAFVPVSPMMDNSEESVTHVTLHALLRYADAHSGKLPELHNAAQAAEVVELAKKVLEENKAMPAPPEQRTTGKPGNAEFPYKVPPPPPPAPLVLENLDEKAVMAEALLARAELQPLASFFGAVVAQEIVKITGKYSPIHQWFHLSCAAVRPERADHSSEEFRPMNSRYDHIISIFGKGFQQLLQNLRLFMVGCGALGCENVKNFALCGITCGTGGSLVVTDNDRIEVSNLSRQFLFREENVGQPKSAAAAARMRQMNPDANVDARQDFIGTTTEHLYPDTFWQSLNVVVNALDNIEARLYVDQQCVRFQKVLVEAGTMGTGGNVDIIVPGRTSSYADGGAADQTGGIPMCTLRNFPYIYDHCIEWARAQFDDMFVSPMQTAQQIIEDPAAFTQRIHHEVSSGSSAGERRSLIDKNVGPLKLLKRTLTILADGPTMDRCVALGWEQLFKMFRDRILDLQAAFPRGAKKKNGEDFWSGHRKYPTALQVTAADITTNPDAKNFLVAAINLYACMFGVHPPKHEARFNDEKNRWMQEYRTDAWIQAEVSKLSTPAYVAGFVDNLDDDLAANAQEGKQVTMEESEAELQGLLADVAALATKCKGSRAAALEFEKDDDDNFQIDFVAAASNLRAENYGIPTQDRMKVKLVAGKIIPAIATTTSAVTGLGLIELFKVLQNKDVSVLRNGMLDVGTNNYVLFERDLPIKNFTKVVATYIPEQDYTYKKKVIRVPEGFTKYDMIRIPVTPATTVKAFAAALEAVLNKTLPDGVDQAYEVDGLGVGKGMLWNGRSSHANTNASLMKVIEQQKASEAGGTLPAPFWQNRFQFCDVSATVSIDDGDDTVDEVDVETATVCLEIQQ
In words: Leishmania donovani Ubiquitin Activating Enzyme (LdE1). Format: functional. The note with it: 30 µM.

Test [3] addresses AMP-activated protein kinase, AMPK (Homo sapiens) (UniProt P54646+O43741+P54619+Q9UGJ0+Q9Y478+Q13131+Q9UGI9). In words: AMP-dependent Kinase enzyme assay. An in vitro enzyme assay that detects ADP turnover that is directly proportional to AMPK activity. This uses naive AMPK that is activated during the assay with MK-8722. Format: functional. The note with it: 30 µM.
Test [4] has as its target Sialic acid-binding Ig-like lectin 9 (Homo sapiens) (UniProt Q9Y336). In words: Hs-Siglec9 ALPHAscreen SOP 20170721. As to conditions: 10 µM. Background: Alpha assays give light when donor and acceptor beads are brought close together.
The test system of a further test is Trypanosoma cruzi. The test is described as follows: Trypanosoma cruzi phosphomannomutase and mannose-1-phosphate guanylyltransferase assay. The format is functional. As to conditions: 10 µM.
Test [5] concerns the target T2, Arginase-2, mitochondrial (Homo sapiens) (UniProt P78540).
T2 sequence (whole entry): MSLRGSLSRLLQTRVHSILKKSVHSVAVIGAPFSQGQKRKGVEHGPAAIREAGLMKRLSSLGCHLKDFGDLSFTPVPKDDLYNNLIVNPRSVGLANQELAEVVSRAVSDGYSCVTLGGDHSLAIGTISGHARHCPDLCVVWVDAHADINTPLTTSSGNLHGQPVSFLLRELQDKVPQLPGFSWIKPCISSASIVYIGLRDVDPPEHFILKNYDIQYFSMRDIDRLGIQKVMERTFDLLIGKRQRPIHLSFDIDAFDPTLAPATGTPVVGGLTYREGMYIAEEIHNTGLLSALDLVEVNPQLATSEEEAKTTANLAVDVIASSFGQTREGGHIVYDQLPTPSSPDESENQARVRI
The test is described as follows: in vitro enzyme assay to detect the production of urea directly proportional to the activity of Arginase II. Further: in the data most compounds retested in dose-response had high values. Format: functional. The note with it: 33.3 µM.

Test [6] concerns the target T3, Proteasome subunit beta (Trypanosoma cruzi) (UniProt O96673).
T3 sequence (whole entry): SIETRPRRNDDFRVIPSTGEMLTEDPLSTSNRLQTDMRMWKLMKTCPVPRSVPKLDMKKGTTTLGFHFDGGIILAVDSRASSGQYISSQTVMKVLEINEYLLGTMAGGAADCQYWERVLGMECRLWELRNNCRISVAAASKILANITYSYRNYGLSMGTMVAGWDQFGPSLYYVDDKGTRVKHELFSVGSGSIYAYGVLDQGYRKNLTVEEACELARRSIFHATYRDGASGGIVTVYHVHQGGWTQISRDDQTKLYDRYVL
The test is described as follows: Trypanosoma cruzi proteasome chymotrypsin-like activity (TcProtChymo) assay. Further: in the data most compounds retested in dose-response had high values. The format is functional. As to conditions: 9.37 µM.

Another test is filed under the species Homo sapiens. The test is described as follows: To identify inhibition of the IFN signalling (Jak-Stat) pathway via expression of an eGFP reporter gene under the control of an IFN-stimulated response element (ISRE) containing MxA promoter. Format: functional. As to conditions: 30 µM. A general note: Reporter assays use an easily measured gene product as a stand-in for the process of interest.

The target of test [7] is T4, Tyrosyl-tRNA synthetase, putative (Trypanosoma cruzi (strain CL Brener)) (UniProt Q4DSP6).
T4 sequence (whole entry): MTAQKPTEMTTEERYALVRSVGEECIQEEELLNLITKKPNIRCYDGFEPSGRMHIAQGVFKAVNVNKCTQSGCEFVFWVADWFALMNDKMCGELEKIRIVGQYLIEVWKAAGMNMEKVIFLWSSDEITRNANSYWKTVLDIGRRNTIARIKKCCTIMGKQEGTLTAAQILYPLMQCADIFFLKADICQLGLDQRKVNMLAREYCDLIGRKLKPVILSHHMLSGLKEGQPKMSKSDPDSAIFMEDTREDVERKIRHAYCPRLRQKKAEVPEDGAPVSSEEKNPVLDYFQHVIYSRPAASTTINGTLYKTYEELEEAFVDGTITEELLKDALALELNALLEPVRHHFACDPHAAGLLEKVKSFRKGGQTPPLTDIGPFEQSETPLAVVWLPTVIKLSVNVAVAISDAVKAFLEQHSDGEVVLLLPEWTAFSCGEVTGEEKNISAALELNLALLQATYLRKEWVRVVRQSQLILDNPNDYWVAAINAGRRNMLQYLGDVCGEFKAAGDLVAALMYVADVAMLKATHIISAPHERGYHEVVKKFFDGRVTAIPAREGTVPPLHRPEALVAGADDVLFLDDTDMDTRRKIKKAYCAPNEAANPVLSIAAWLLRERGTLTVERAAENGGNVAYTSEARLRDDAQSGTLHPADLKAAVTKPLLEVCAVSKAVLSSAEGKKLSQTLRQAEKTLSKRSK
In words: Trypanosoma cruzi tyrosyl tRNA synthetase (TcYRS) _High Tyrosine SOP. Further: in the data most compounds retested in dose-response had high values. The format is functional. As to conditions: 30 µM.

The target in test [8] is T4, Tyrosyl-tRNA synthetase, putative (Trypanosoma cruzi (strain CL Brener)). In words: Trypanosoma cruzi tyrosyl tRNA synthetase (TcYRS) SOP. The format is functional. As to conditions: 30 µM.
For test [9], the target named is Chromo domain-containing protein 1 (Saccharomyces cerevisiae (strain ATCC 204508 / S288c) (Baker's yeast)) (UniProt P32657). The test is described as follows: ScCHD-1 Enzyme Inhibition Assay. Further: in the data most compounds retested in dose-response had high values. Format: functional. As to conditions: 30 µM.
Sequence of Chromo domain-containing protein 1 (Saccharomyces cerevisiae (strain ATCC 204508 / S288c) (Baker's yeast)) (P32657 whole entry, the tested form may be a part): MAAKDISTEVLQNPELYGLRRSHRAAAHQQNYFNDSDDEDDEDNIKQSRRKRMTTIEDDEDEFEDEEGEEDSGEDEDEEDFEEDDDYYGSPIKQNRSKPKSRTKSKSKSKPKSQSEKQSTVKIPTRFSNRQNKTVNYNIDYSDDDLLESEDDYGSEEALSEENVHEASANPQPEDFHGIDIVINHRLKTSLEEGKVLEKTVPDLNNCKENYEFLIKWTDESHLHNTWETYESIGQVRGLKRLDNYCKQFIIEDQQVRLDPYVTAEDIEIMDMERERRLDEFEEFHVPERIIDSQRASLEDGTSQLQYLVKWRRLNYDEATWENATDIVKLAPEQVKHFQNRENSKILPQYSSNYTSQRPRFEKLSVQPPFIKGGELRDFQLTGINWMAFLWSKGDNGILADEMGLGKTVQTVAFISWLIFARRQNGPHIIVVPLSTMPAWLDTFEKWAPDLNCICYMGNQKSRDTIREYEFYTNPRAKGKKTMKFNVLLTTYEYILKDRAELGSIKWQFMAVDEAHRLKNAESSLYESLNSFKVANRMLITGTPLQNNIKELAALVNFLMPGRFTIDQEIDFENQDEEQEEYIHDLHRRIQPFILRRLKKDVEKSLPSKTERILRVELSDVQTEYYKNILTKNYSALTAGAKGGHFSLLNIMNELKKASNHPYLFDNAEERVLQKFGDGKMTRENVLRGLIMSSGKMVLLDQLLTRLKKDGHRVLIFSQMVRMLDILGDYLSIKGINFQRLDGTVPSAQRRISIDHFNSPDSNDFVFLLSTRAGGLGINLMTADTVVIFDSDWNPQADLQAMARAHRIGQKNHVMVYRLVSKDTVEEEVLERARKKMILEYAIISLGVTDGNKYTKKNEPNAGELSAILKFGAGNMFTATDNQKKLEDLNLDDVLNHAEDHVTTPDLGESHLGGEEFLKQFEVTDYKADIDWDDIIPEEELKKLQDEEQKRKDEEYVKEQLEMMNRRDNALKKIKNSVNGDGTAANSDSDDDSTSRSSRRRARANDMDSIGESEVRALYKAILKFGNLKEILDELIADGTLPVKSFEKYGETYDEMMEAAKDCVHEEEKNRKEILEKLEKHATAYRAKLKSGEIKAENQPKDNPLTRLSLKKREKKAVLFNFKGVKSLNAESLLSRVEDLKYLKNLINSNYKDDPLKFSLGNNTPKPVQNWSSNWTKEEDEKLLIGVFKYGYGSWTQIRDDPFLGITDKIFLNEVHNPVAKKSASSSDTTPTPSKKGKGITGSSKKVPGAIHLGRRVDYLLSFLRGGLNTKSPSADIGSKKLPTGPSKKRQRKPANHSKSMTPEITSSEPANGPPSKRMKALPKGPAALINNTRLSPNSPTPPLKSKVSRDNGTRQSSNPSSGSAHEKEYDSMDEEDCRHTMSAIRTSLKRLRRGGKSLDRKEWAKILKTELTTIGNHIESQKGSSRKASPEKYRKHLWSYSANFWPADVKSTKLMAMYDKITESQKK

Sequence of Sialic acid-binding Ig-like lectin 9 (Homo sapiens) (Q9Y336 whole entry): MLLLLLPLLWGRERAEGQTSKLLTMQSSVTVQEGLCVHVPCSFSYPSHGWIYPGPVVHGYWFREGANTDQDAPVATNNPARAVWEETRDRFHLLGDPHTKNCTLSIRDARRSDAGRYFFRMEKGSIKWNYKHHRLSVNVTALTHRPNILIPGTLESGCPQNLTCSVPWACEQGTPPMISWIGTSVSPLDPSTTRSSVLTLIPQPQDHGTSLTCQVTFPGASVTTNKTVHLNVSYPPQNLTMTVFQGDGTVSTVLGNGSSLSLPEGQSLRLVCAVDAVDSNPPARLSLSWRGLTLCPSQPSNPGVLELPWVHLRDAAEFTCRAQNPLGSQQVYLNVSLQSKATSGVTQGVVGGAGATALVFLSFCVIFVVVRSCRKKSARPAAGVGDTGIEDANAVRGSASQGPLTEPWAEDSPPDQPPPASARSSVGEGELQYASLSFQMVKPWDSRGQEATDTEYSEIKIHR
Sequence of Protein translocase subunit SecA (Escherichia coli (strain K12)) (P10408 whole entry): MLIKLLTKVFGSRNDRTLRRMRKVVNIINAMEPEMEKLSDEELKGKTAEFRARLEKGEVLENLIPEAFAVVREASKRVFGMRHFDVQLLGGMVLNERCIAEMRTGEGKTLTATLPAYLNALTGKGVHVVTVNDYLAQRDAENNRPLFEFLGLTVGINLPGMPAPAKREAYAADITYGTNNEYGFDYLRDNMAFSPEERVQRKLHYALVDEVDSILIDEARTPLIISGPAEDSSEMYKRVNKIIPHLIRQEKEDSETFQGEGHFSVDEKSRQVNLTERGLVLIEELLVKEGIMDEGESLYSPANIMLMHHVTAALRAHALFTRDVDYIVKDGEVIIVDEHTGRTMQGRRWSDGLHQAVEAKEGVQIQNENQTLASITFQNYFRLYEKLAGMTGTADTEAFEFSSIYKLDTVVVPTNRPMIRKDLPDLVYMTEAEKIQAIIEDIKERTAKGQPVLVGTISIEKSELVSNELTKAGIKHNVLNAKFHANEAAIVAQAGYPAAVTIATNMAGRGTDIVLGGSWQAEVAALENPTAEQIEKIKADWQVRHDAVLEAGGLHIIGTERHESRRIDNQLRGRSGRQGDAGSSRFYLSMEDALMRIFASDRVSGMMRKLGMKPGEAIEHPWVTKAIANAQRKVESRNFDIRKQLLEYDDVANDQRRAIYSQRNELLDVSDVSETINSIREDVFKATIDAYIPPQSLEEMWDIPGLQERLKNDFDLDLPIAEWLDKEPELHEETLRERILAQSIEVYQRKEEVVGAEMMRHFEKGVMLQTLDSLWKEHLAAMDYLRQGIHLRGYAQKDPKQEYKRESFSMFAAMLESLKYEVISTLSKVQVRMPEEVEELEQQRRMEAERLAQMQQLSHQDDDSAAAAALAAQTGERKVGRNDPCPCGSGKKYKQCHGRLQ

With `CC(C)n1cc(CN2CCCN(C(=O)c3cc(Cl)c[nH]3)CC2)cn1`, the Percent Effect in test [1] was -2.91%; in test [2], 10.8%; in test [3], -4.13%; in [4], 15.8%; with Trypanosoma cruzi, 1.23%; in test [5], -4.41%. For the same compound, the Percent Effect was 0.36% in test [6]; 15.2% in the test filed under Homo sapiens; 2.46% in test [7]; 13.6% in test [8]; -8.52% in test [9].
For `Cc1ccc(CN2CCOC3(COCCN(CCN(C)C)C3)C2)o1` (stereo unspecified), the Percent Effect is -3.53% in test [1]; 5.33% in test [2]; 9.65% in test [3]; 0.443% in test [4]; 1.18% in the test with Trypanosoma cruzi; -0.699% in test [5]. For the same compound, the Percent Effect was 14% in [6]; 3.66% in the test listed under Homo sapiens; 8.51% in test [7]; 19.2% in test [8]; -3.31% in [9].
Take `O=C(CCc1cscn1)NS(=O)(=O)c1ccc2c(c1)CCC2`: the Percent Effect in test [1] was -5.7%; in test [2], 15.3%; in test [3], -13.9%; in test [4] it was 36.9%; with Trypanosoma cruzi it was 7.29%; in [5], 22.5%. Besides, the Percent Effect in test [6] is 3.33%; in the test listed under Homo sapiens it was 5.07%; in [7] it was 3.16%; in [8], 15.4%; in test [9], -4.74%.
For `O=C1N(Cc2cccc(F)c2F)CCCC1(O)CNC1CCCC1` (stereo unspecified), the Percent Effect was -6.14% in test [1]; 16% in test [2]; -3.79% in test [3]; 22.4% in [4]; 5.55% with Trypanosoma cruzi; 7.29% in [5]. Further, the Percent Effect in test [6] is 4.36%; in the test listed under Homo sapiens, 4.41%; in test [7] it was 3.83%; in test [8] it was 6.17%; in test [9], 97.3%.
On to `CN1N=C(C(=O)NCc2ccc3c(c2)CCCN3C)CCC1=O`, for which the Percent Effect in test [1] was -4.45%; in [2], 8.86%; in [3], 30.5%; in test [4] it was -1.03%; in the test on Trypanosoma cruzi, 4.41%; in test [5], 0.215%. Besides, the Percent Effect is 21.4% in [6]; 0.664% in the test filed under Homo sapiens; 6.25% in [7]; 10.1% in [8]; -23% in [9].
Consider `Cc1cc(C)cc(C2(C(=O)N3CCCC(n4cncn4)C3)CC2)c1` (stereo unspecified), for which the Percent Effect is -0.118% in test [1]; 16.2% in test [2]; 3.34% in test [3]; -6.31% in [4]; -3.44% in the test with Trypanosoma cruzi; 2.4% in [5]. In addition, the Percent Effect in test [6] is 7.36%; in the test filed under Homo sapiens, 12.7%; in [7], 6.93%; in [8] it was 18.3%; in [9], -6.26%.
For `O=C(CN1CCCC1Cn1cccn1)NC1CCOCC1` (stereo unspecified), the Percent Effect in test [1] was -0.811%; in [2], 0%; in test [3], -3.32%; in [4], -1.02%; with Trypanosoma cruzi, 0.772%; in test [5], -2.38%. The Percent Effect is 13.6% in test [6]; -13.8% in the test filed under Homo sapiens; 1.59% in [7]; -12.2% in [8]; -2.17% in test [9].
For `COc1ccc(CC(=O)N2CCCC2Cn2cccn2)cc1F` (stereo unspecified), the Percent Effect in test [1] is -2.59%; in test [2], 2.63%; in test [3] it was -8.2%; in [4], 6.06%; with Trypanosoma cruzi it was -2.52%; in [5], 1.44%. Besides, the Percent Effect was 2.12% in test [6]; -12.5% in the test filed under Homo sapiens; -0.493% in test [7]; 1.24% in test [8]; -2.17% in [9].
On to `COC1CCN(C(=O)c2c(Cl)c3ccccc3n2C)CC1`, for which the Percent Effect in [1] was -5.47%; in test [2], 5.33%; in test [3] it was 0.805%; in test [4], 8.11%; in the test on Trypanosoma cruzi, 3.41%; in test [5] it was 5.21%. For the same compound, the Percent Effect in test [6] was 16.2%; in the test filed under Homo sapiens it was -7.49%; in test [7], 3.83%; in [8], 11.1%; in test [9], -5%.
Turning to `CC1CN=C(N2CCN(C(=O)Nc3nc(-c4ccccc4)ns3)CC2)S1` (stereo unspecified), the Percent Effect in test [1] is -9.42%; in test [2], -5.41%; in [3] it was 7.75%; in [4], -5.9%; with Trypanosoma cruzi, -2.25%; in [5], -3.23%. For the same compound, the Percent Effect in test [6] was 3.35%; in the test listed under Homo sapiens it was 38.4%; in test [7], -2.15%; in [8], -6.17%; in test [9], -0.289%.
Regarding `Cc1ccc(C(=O)N2CCN(C(=O)Nc3ccccn3)CC2)o1`, the Percent Effect in [1] is -7.04%; in test [2], -2.6%; in test [3] it was 9.04%; in [4] it was -0.542%; in the test with Trypanosoma cruzi, -5.58%; in [5] it was 2.32%. In addition, the Percent Effect in test [6] is 9.13%; in the test filed under Homo sapiens, 11%; in test [7], 0%; in [8], -4.71%; in test [9], -16.4%.
